In PubChem BioAssay (NCI):
Where “and” joins values, the source holds several entries; their conditions need not be identical. Equal values may be shown once. About 83,000 compounds went through this panel and 20% of them were active in at least one assay; those are over-represented in the sample as a whole.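 Method: cells in 96-well plates; compound added at one concentration; 48 h incubation; percent growth measured; values under 10 scored active.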 Calls of active or inactive are those of the source.

Experiments:
Experiment in all cases: NCI-60 one-dose screen, 48 h (100 = growth as untreated, 0 = no growth, -100 = all killed)
Conditions in all cases: 10 µM unless noted
HCT-15 colon = test system: HCT-15 colon
HT29 colon = test system: HT29 colon
SNB-75 CNS = test system: SNB-75 CNS
SNB-19 CNS = test system: SNB-19 CNS
U251 CNS = test system: U251 CNS
PC-3 prostate = test system: PC-3 prostate
UACC-62 melanoma = test system: UACC-62 melanoma
LOX IMVI melanoma = test system: LOX IMVI melanoma
SK-MEL-28 melanoma = test system: SK-MEL-28 melanoma
SK-MEL-5 melanoma = test system: SK-MEL-5 melanoma

Structure (SMILES)	growth (HCT-15 colon)	growth (HT29 colon)	growth (SNB-75 CNS)	growth (SNB-19 CNS)	growth (U251 CNS)	growth (PC-3 prostate)	growth (UACC-62 melanoma)	growth (LOX IMVI melanoma)	growth (SK-MEL-28 melanoma)	growth (SK-MEL-5 melanoma)
CC(NC(=O)CCl)c1ccccc1 (stereo not given)	94.9% (inactive)	104% (inactive)	85.6% (inactive)	103% (inactive)	103% (inactive)	95.2% (inactive)	102% (inactive)	98.2% (inactive)	111% (inactive)	
CC(CN(C)C)CN1c2ccccc2Sc2ccccc21 (stereo not given)	84.8% (inactive) and 89.2% (inactive) and 84.7% (inactive)	56.1% (inactive) and 71.1% (inactive) and 67.4% (inactive)	64.2% (inactive) and 60.6% (inactive) and 43.4% (inactive)	94.6% (inactive) and 80.4% (inactive) and 91.2% (inactive)	73.4% (inactive) and 87.5% (inactive) and 76.9% (inactive)	63.7% (inactive) and -49.1% (active) and 52.7% (inactive)	92.8% (inactive) and 65.9% (inactive)	80.6% (inactive) and 83.5% (inactive) and 73.2% (inactive)	87.6% (inactive) and 113% (inactive) and 68.2% (inactive)	
OCc1cccc(F)c1	10.2% (inactive)	17.7% (inactive)	102% (inactive)	92.2% (inactive)	83.5% (inactive)	91% (inactive)	84.7% (inactive)	76.8% (inactive)	116% (inactive)	
COC1C(OC(N)=O)C(O)C(Oc2ccc3c(O)c(NC(=O)c4ccc(O)c(CC=C(C)C)c4)c(=O)oc3c2C)OC1(C)C (stereo not given)	23.6% (inactive) and 96% (inactive)	105% (inactive) and 110% (inactive)	28.8% (inactive) and 77.2% (inactive)	101% (inactive) and 92.7% (inactive)	42.5% (inactive) and 101% (inactive)	90.6% (inactive) and 93.8% (inactive)	103% (inactive) and 97.9% (inactive)		108% (inactive)	103% (inactive) and 98.2% (inactive)
O=S(=O)(O)c1ccc2cc(O)ccc2c1	112% (inactive)	103% (inactive)	93.6% (inactive)	109% (inactive)	98.7% (inactive)	94.7% (inactive)	99.7% (inactive)	104% (inactive)	117% (inactive)	
COC(=O)C(Cc1cn(C(C)=O)c2ccccc12)P(=O)(OC)OC (stereo not given)	103% (inactive)	108% (inactive)	89.5% (inactive)	104% (inactive)	101% (inactive)	88.6% (inactive)	93.1% (inactive)	92.7% (inactive)	114% (inactive)	
Cc1cc(Cl)nc(Nc2ccccc2)n1	97.4% (inactive)	104% (inactive)	96.2% (inactive)	103% (inactive)	98.7% (inactive)	96.8% (inactive)	90.2% (inactive)		109% (inactive)	97.2% (inactive)
CC1NC(C)c2ccc3ccccc3c2O1 (stereo not given)	106% (inactive)	99.8% (inactive)	85.6% (inactive)	104% (inactive)	109% (inactive)	93.3% (inactive)	93.7% (inactive)	97.7% (inactive)	111% (inactive)	
CC1(CO)CCCC1NCCNC1CCCC1(C)CO (stereo not given)	96.8% (inactive) and 99% (inactive)	91.3% (inactive) and 103% (inactive)	84.7% (inactive) and 97.9% (inactive)	102% (inactive) and 103% (inactive)	106% (inactive)	90.9% (inactive) and 95% (inactive)	99% (inactive) and 102% (inactive)	98.8% (inactive)	104% (inactive) and 108% (inactive)	
Cc1c(Cl)c(C)c(Cc2c(C)c(Cl)c(C)c(Cl)c2O)c(O)c1Cl	5.02% (active)	34% (inactive)	25% (inactive)	10.6% (inactive)	8.95% (active)	8.74% (active)	18.2% (inactive)	4.09% (active)	26.1% (inactive)	
CC(=O)Oc1cc(C)c(OC(C)=O)c(C)c1C	98% (inactive)	114% (inactive)	132% (inactive)	96.4% (inactive)	104% (inactive)	90.5% (inactive)	93.1% (inactive)	83.6% (inactive)	130% (inactive)	
O=C(O)c1c2c(nc3ccccc13)Cc1ccccc1-2	103% (inactive)	109% (inactive) and 101% (inactive)	99.6% (inactive) and 101% (inactive)	108% (inactive) and 101% (inactive)	101% (inactive) and 103% (inactive)	99.2% (inactive) and 86% (inactive)	105% (inactive) and 92.9% (inactive)	99.9% (inactive) and 90.1% (inactive)	109% (inactive) and 98.4% (inactive)	
C(=N\OCCc1ccccc1)/c1ccccn1	95% (inactive) and 104% (inactive)	112% (inactive) and 97.7% (inactive)	117% (inactive) and 86.2% (inactive)	108% (inactive) and 103% (inactive)	103% (inactive) and 92.2% (inactive)	112% (inactive) and 104% (inactive)	110% (inactive) and 107% (inactive)	122% (inactive) and 101% (inactive)	114% (inactive) and 112% (inactive)	
N#CC1c2ccccc2C=CN1C(=O)c1ccccc1 (stereo not given)	111% (inactive) and 104% (inactive)	112% (inactive) and 107% (inactive)	92.1% (inactive) and 98% (inactive)	103% (inactive) and 109% (inactive)	101% (inactive) and 97.5% (inactive)	92.4% (inactive) and 146% (inactive)	97.4% (inactive) and 83.7% (inactive)	102% (inactive) and 94.8% (inactive)	103% (inactive) and 122% (inactive)	
COc1ccc(S(=O)(=O)c2ccc(F)cc2)cc1	95.6% (inactive)	106% (inactive)	101% (inactive)	93.1% (inactive)	101% (inactive)	94.1% (inactive)	93.9% (inactive)	81.5% (inactive)	104% (inactive)	
CCOP(=O)(OCC)/C(C#N)=C/c1c(C)[nH]c2ccccc12	108% (inactive)	106% (inactive)	49.8% (inactive)	94.6% (inactive)	88.9% (inactive)	83.3% (inactive)	82.3% (inactive)		113% (inactive)	
COc1ccc(/C=C/C(=O)O)cc1OC	106% (inactive) and 103% (inactive)	106% (inactive) and 97.3% (inactive)	96.5% (inactive) and 103% (inactive)	102% (inactive) and 107% (inactive)	100% (inactive) and 103% (inactive)	95.1% (inactive) and 98.3% (inactive)	98.9% (inactive) and 97.5% (inactive)		111% (inactive) and 115% (inactive)	
O=[N+]([O-])c1cccc(N=Cc2ccccc2)c1	105% (inactive)	101% (inactive)	96.7% (inactive)	118% (inactive)	103% (inactive)	90.6% (inactive)	103% (inactive)	102% (inactive)	122% (inactive)	
